# Test results reported in PubChem BioAssay (NCI).
# About 83,000 compounds went through this panel and 20% of them were active in at least one assay; those are over-represented in the sample as a whole.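 In brief: 96-well plates, 48 h treatment, single concentration, percent growth endpoint.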 Activity calls are given as the source filed them. Rule for the calls: active = growth percent below 10; inactive = the rest.
# Test system: MDA-MB-468 breast
# Assay: NCI-60 one-dose screen, 48 h (100 = growth as untreated, 0 = no growth, -100 = all killed)
# Conditions: 10 µM unless noted
row,SMILES,growth
1,Cc1cn(-c2cc(NC(=O)c3cncc(C#Cc4cnc(N)c5ncccc45)c3)cc(C(F)(F)F)c2)cn1,67.3% (inactive)
2,OCC1OC(n2cnc3c(Cl)ncnc32)CC1O (stereo not given),91.9% (inactive)
3,C[N+](C)(C)CCOC(OCC[N+](C)(C)C)(c1ccccc1)c1ccccc1,128% (inactive)
4,O=C1NCC(c2cc3ccccc3[nH]c2=O)Nc2ccccc21 (stereo not given),97.5% (inactive)
5,Clc1ccc(N2N=C(c3cccc(Nc4ccncc4)c3)CC2c2ccc3c(c2)OCO3)cc1 (stereo not given),62.1% (inactive)
6,O=C1CSC(=S)N1CCc1ccc(O)cc1,40.5% (inactive)
7,CCCCCCCOc1c(OC)cc(C2CC(=O)Nc3c2c(C)nn3-c2nc3ccccc3[nH]2)cc1OC (stereo not given),-4.43% (active)
8,CCOC(=O)c1ccc(NC(C)=O)o1,89.3% (inactive)
9,CCN1C(=O)/C(=C/C(=O)OC)S/C1=N\NC(=O)c1cc2ccc1/C=C\c1ccc(cc1)/C=C\2,87.3% (inactive)
10,Nc1nc(-c2ccccn2)cc(-c2cc(-c3ccccn3)nc(N)n2)n1,98.7% (inactive)
11,COc1ccc2c(Cl)cc(NC(=O)Nc3c(C)cccc3C)nc2c1,79.2% (inactive)
12,COc1ccc(NC(=O)c2sc3nc(C)c(C(=O)c4ccc(OC)cc4)cc3c2N)cc1,13.2% (inactive)
13,CCOC(=O)NNc1nncc2ccccc12,105% (inactive)
14,NC1N=C(SCC(=O)N2CCN(c3cc4c(cc3F)c(=O)c(C(=O)O)cn4C3CC3)CC2)NC(=O)/C1=C/c1ccc(Cl)cc1 (stereo not given),111% (inactive)
15,c1ccc2c(c1)Nc1cc3ccccc3cc1N2,40.3% (inactive)
